# Legend:
# Test in all cases: protein-binding microarray (PBM); PBM: ~300 nM protein, 6 mM HEPES pH 7.8, 80 mM KCl, 0.5 mM EDTA, 0.5 mM EGTA, 6% glycerol, 35 ng/ul poly-dIdC, 1% milk, 1 h, room temperature; Ap Aiptasia and Nv Nematostella (sea anemones) / Co Capsaspora / Aq Amphimedon (sponge) / Dm Drosophila / Hu human; RHD is the Rel homology domain; high values mean tight binding
# Details in all cases: dsDNA, one strand shown
# GST-Ap-NF-kB RHD = target: T1, GST-Ap-NF-kB RHD (Exaiptasia pallida (Aiptasia), UniProt A0A913YAJ5 2-422)
# T1 sequence: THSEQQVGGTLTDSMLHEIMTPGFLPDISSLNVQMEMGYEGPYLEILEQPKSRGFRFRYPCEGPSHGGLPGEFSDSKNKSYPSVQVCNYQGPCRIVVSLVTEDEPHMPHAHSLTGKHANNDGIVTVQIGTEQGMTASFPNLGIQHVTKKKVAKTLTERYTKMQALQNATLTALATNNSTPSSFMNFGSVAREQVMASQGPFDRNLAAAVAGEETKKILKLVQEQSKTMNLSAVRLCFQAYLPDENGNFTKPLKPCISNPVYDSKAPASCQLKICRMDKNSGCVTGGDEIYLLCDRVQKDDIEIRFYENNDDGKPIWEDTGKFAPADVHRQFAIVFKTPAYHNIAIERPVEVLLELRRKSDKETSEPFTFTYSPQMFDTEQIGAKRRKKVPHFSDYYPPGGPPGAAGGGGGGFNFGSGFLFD
# [1] = target: T2, GST-Nv-NF-kB (Cys allele) (Nematostella vectensis, UniProt E5G601 2-411)
# T2 sequence: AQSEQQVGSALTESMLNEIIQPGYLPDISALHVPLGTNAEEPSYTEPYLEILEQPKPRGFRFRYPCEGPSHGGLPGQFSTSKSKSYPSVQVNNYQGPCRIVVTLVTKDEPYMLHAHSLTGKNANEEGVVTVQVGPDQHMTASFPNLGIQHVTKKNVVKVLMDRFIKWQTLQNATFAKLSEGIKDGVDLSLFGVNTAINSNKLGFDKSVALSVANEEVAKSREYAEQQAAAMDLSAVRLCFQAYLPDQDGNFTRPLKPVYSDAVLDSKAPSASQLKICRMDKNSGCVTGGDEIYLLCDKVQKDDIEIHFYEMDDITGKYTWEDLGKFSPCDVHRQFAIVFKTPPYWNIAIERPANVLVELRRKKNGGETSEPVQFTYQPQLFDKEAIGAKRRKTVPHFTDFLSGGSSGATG
# GST-Co-NF-kB = target: T3, GST-Co-NF-kB (Capsaspora owczarzaki, UniProt F1ARL5 200-546)
# T3 sequence: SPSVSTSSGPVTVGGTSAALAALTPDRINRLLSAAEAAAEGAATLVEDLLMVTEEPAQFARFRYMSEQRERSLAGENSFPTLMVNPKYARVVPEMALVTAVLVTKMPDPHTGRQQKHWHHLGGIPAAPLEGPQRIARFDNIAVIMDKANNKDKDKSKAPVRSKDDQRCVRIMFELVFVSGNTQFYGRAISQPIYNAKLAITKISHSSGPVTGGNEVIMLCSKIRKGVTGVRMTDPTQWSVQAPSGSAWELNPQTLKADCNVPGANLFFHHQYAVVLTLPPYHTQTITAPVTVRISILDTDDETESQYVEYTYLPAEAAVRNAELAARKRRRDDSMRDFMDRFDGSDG
# GST-Dm-Relish = target: T4, GST-Dm-Relish (Drosophila melanogaster, UniProt Q94527 99-473)
# T4 sequence: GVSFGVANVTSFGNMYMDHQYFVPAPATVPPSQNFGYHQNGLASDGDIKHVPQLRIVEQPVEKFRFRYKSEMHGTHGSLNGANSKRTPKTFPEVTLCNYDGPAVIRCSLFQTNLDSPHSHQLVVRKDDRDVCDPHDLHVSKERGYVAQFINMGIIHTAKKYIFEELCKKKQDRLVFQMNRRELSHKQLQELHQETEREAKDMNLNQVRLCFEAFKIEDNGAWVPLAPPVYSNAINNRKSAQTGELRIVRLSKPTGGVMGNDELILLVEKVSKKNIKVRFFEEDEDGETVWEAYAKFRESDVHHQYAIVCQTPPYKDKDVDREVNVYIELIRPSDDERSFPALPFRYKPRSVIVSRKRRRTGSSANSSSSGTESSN
# GST-Aq-NF-kB = target: T5, GST-Aq-NF-kB (Amphimedon queenslandica, UniProt A9Y5G7 2-389)
# T5 sequence: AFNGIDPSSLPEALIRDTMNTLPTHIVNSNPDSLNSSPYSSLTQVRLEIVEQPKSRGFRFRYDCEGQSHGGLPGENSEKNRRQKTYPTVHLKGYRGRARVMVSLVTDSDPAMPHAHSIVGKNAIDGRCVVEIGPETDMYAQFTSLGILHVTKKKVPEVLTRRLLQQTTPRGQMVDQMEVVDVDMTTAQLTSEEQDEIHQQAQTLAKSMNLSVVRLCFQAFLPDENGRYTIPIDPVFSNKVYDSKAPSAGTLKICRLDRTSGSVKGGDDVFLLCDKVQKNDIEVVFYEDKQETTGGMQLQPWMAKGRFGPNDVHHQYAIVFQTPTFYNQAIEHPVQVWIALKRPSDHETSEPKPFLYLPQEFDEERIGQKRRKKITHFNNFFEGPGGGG
Sequence,binding signal (GST-Ap-NF-kB RHD) [z-score],binding signal [1] [z-score],binding signal (GST-Co-NF-kB) [z-score],binding signal (GST-Dm-Relish) [z-score],binding signal (GST-Aq-NF-kB) [z-score]
CCGATTAACATCAGGGTAAAACCTGATGTTAATCGGGTCTTGATTCGCTTGACGCTGCTG,1.98,3.16,1.9,3.45,6.02
CCGATTAACATCACGGCAATCCCTGATGTTAATCGGGTCTTGATTCGCTTGACGCTGCTG,1.5,1.21,,2.64,2.66
CCGATTAACATCAGGGAGCCCCCTGATGTTAATCGGGTCTTGATTCGCTTGACGCTGCTG,8.32,4.79,2.5,9.12,7.55
CCGATTAACATCAAGCAATTCCCTGATGTTAATCGGGTCTTGATTCGCTTGACGCTGCTG,3.2,4.28,2.25,1.23,3.57
CCGATTAACATCAGGAACATCCCTGATGTTAATCGGGTCTTGATTCGCTTGACGCTGCTG,1.46,1.39,,1.9,4.06
CCGATTAACATCAGGCGAGTCCCTGATGTTAATCGGGTCTTGATTCGCTTGACGCTGCTG,3.13,3.12,,1.72,4.31
CCGATTAACATCAGAATATTCCCTGATGTTAATCGGGTCTTGATTCGCTTGACGCTGCTG,5.6,6.1,3.41,3.01,5.6
CCGATTAACATCAGAAAAAACCCTGATGTTAATCGGGTCTTGATTCGCTTGACGCTGCTG,3.95,4.93,,6.15,6.47
CCGATTAACATCAGGGAAGCCCATGATGTTAATCGGGTCTTGATTCGCTTGACGCTGCTG,1.18,1.19,,8.29,3.64
CCGATTAACATCAGAGAAACCCCTGATGTTAATCGGGTCTTGATTCGCTTGACGCTGCTG,5.16,4.86,,5.69,5.18
CCGATTAACATCAGAGAAGTCCCTGATGTTAATCGGGTCTTGATTCGCTTGACGCTGCTG,5.7,6.22,,4.44,5.93
CCGATTAACATCAGGGACTCACCTGATGTTAATCGGGTCTTGATTCGCTTGACGCTGCTG,3.77,3.19,,7.74,4.68
CCGATTAACATCAGGGATATCCATGATGTTAATCGGGTCTTGATTCGCTTGACGCTGCTG,1.84,1.09,,2.52,2.44
CCGATTAACATCAGGTAATTCCATGATGTTAATCGGGTCTTGATTCGCTTGACGCTGCTG,1.26,1.89,,4.41,3.06
CCGATTAACATCAAGGTAATTCCTGATGTTAATCGGGTCTTGATTCGCTTGACGCTGCTG,1.69,2.09,,4.8,3.37
CCGATTAACATCAGGAAAAACCCTGATGTTAATCGGGTCTTGATTCGCTTGACGCTGCTG,4.35,5.86,,6.52,7.68
CCGATTAACATCAGGAACGCCCCTGATGTTAATCGGGTCTTGATTCGCTTGACGCTGCTG,3.09,3.22,,2.09,5.42
CCGATTAACATCAGGATATACCCTGATGTTAATCGGGTCTTGATTCGCTTGACGCTGCTG,2.02,2.26,,2.67,4.83
CCGATTAACATCAAGGGTTTTCCTGATGTTAATCGGGTCTTGATTCGCTTGACGCTGCTG,3.57,3.39,,4.7,5.2

Sequence,binding signal (GST-Ap-NF-kB RHD) [z-score],binding signal [1] [z-score],binding signal (GST-Co-NF-kB) [z-score],binding signal (GST-Dm-Relish) [z-score],binding signal (GST-Aq-NF-kB) [z-score]
CCGATTAACATCACGGGTTTTTCTGATGTTAATCGGGTCTTGATTCGCTTGACGCTGCTG,3.7,3.76,,5.07,4.7
CCGATTAACATCACGGAATTACCTGATGTTAATCGGGTCTTGATTCGCTTGACGCTGCTG,1.02,1.63,,3.44,3.88
CCGATTAACATCAATGGGATTCCTGATGTTAATCGGGTCTTGATTCGCTTGACGCTGCTG,1.54,1.13,,7.4,1.65
CCGATTAACATCAGAAAATTACCTGATGTTAATCGGGTCTTGATTCGCTTGACGCTGCTG,2.06,3.89,,4.45,3.25
CCGATTAACATCAGGAGGCCCCCTGATGTTAATCGGGTCTTGATTCGCTTGACGCTGCTG,4.97,2.51,,2.71,5.1
CCGATTAACATCAGGGATTCTCATGATGTTAATCGGGTCTTGATTCGCTTGACGCTGCTG,2.96,1.8,,2.59,2.67
CCGATTAACATCAGGGAGCTACCTGATGTTAATCGGGTCTTGATTCGCTTGACGCTGCTG,2.89,1.88,,1.02,3.21
CCGATTAACATCAGGAATTCACCTGATGTTAATCGGGTCTTGATTCGCTTGACGCTGCTG,1.52,3.06,,6.05,4.83
CCGATTAACATCAGGGCAAACCCTGATGTTAATCGGGTCTTGATTCGCTTGACGCTGCTG,1.34,1.88,,1.14,4.6
CCGATTAACATCAGGAAACTACCTGATGTTAATCGGGTCTTGATTCGCTTGACGCTGCTG,1.63,2.51,,4.48,4.72
CCGATTAACATCAGGGGTTTAACTGATGTTAATCGGGTCTTGATTCGCTTGACGCTGCTG,2.44,2.32,,3.3,3.04
CCGATTAACATCAAGGAATTACCTGATGTTAATCGGGTCTTGATTCGCTTGACGCTGCTG,1.08,2.06,,5.14,3.3
CCGATTAACATCAAGGGGGTCCCTGATGTTAATCGGGTCTTGATTCGCTTGACGCTGCTG,5.89,3.29,,7.16,4.47
CCGATTAACATCAGGACTATCCCTGATGTTAATCGGGTCTTGATTCGCTTGACGCTGCTG,1.82,2.61,,1.48,5.97
CCGATTAACATCAGGCAAGTCCCTGATGTTAATCGGGTCTTGATTCGCTTGACGCTGCTG,3.63,3.87,,2.41,5.74
CCGATTAACATCAGGAATGTCCCTGATGTTAATCGGGTCTTGATTCGCTTGACGCTGCTG,3.06,5.35,,3.4,6.41
CCGATTAACATCAGGAAAATACCTGATGTTAATCGGGTCTTGATTCGCTTGACGCTGCTG,1.22,2.3,,4.66,4.29
CCGATTAACATCAGGACTTTACCTGATGTTAATCGGGTCTTGATTCGCTTGACGCTGCTG,1.18,3.27,,5.92,4.69
